Over roughly 33,000 sequences, “E-score (-0.5 to 0.5)” has its median near -0.013; the highest 2% begin near 0.3. The full list was thinned out, with the highest values kept by preference.
target: T1, Msn1 (UniProt P22148); assay: PBM E-score (8-mer binding enrichment) (E-score (-0.5 to 0.5)); higher = stronger / more preferred TF binding; conditions: protein concentration: 200 nM; construct: GST-full length
T1 sequence: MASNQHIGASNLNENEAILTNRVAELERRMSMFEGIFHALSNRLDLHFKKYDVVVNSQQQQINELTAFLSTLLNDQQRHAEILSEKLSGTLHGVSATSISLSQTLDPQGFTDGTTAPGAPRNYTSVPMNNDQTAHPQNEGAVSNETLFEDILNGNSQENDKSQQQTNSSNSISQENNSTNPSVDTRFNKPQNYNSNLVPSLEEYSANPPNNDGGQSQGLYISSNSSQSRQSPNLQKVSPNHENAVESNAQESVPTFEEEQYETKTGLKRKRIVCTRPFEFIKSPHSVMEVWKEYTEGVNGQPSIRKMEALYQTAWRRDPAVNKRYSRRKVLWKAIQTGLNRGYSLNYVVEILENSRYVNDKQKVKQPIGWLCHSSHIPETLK
Protocol: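 Universal 'all 10-mer' protein binding microarrays (Agilent AMADID 015681) probed with GST-tagged S. cerevisiae TFs (full-length or DBD) made by in vitro transcription/translation (PURExpress), about 100-200 nM. Bound TF was detected with fluorescent anti-GST. Each ungapped 8-mer (which stands for itself and its reverse complement) is scored by the PBM enrichment score (E-score), a modified Wilcoxon-Mann-Whitney statistic from -0.5 to +0.5, computed with the Universal PBM Analysis Suite. Scale: above 0.35 generally sequence-specific binding.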

Sequence	PBM E-score
GGATTGGA	0.0131
ATATGTTG	0.0727
TAGCAAAA	0.124
ACGTCCGC	0.14
CACTAATA	0.0713
AGTCTTGC	-0.0197
CAATTGAG	-0.0282
TAACAAAA	0.228
CTGACACA	0.0572
AATGGGAC	0.0849
ATACATAT	0.264
ATGGGACC	0.00395
GAGTACTA	0.198
AATGCCCC	-0.197
ATAAAGTC	0.305
ATCTTCCA	-0.148
AACAGCGG	-0.0502
AGGACACC	0.255
CCCATGTA	0.0749
GCTTCTTA	-0.0464
CAGAGGAC	0.0901
AGACATCG	0.226

Sequence	PBM E-score
GAAGTCCA	0.212
ACCGCGCC	-0.168
GTCCTAAA	0.365
AATTTAAT	0.298
GGGGCTGA	-0.148
CAAATGTG	0.229
ATATGTAC	0.371
AATTGTAT	0.155
GTCAGGAC	0.316
AAATTGTC	0.449
ATGTTCAA	0.185
AACAATCC	0.136
CGTGGCAC	0.0166
GGACACAC	0.382
ACGGGACA	0.384
AGAAGCGG	-0.101
CGGATGTC	0.348
AGGTGCCC	-0.275
AATGCGTG	0.0114
GTCGCGAC	0.349
CTGGAAGC	-0.225
AATACATG	0.0057

Sequence	PBM E-score
CAATAGCA	-0.168
CCAGATTC	-0.389
CCGTGTCC	0.413
GCTAGACA	0.212
GTACATAA	0.306
CGGTAGTC	-0.00298
GACACGCA	0.198
CCACTTGC	-0.132
ATGACACG	0.214
CGACACAA	0.00596
GGACAATA	0.464
AGTGGGGA	-0.185
CGTGTCCC	0.437
TAGGAACA	0.0697
GGTCTAAA	-0.0883
GAGTATGC	-0.0467
GAAATGTC	0.487
ACGTCCTG	0.0274
CCAGCGCC	-0.229
AAGGCCAA	-0.2
TACACATA	0.0567
ATGGACAA	0.485

Sequence	PBM E-score
AAGGTACA	0.166
TAAGTACA	0.287
CAAGACAG	0.0634
CGAGGGCG	-0.271
CATATGCC	0.00819
CTATGTGC	-0.0695
ACTCGACC	-0.143
GGGAGCGA	-0.219
CTGGCCAA	-0.0295
GCAAGACA	0.157
AAATGTCG	0.412
CACAAGCC	-0.139
GACGTCAA	-0.00044
GCACATAA	-0.0366
GGACATTA	0.489
ACAAATAG	0.322
AAATTTAA	0.238
CACAATAC	-0.0413
ACAAAAGC	0.364
GTCTGTGA	0.0908
GAACTGAA	-0.00121
CCTCAAGC	-0.277
